The source of these data is PubChem BioAssay (NCATS).

The nature of assay [1]: qHTS of pediatric cancer cell lines to identify multiple opportunities for drug repurposing: Primary screen for Saos-2 cells (AID 1347097). Further: nearly all actives have a fitted effect of over 40% in size. The method in brief:
(§1)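 Primary screen of approved and investigational compounds on cells in growth media at 37 degrees C, 5% CO2. MIPE set at 11-point and NPC set at 8-point dilutions; viability scored by ATP-based luminescence at 48 hours.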
A general note: In qHTS, concentration-response curves come from the screen itself.

A short description of assay [2]: qHTS of pediatric cancer cell lines to identify multiple opportunities for drug repurposing: Primary screen for SK-N-SH cells (AID 1347098). Further: nearly all actives have a fitted effect of over 65% in size. In a few lines:
(§2)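 Cells (500-1,000/well) rested 5 h, then received compounds for 48 h; metabolically active cells were measured by CellTiter-Glo luminescence. Final concentrations spanned up to 46 µM (MIPE, 11-point) or 0.59 nM-46 µM (NPC, 8-point) in primary screens, 11-point in follow-ups.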

The nature of assay [3]: qHTS of pediatric cancer cell lines to identify multiple opportunities for drug repurposing: Primary screen for NB1643 cells (AID 1347099). Further: nearly all actives have a fitted effect of over 50% in size. The method in brief: as §1
Assay [4] in a line: qHTS of pediatric cancer cell lines to identify multiple opportunities for drug repurposing: Primary screen for BT-12 cells (AID 1347101). Further: nearly all actives have a fitted effect of over 25% in size. In a few lines:
as §2

Assay [5] can be described thus: qHTS of pediatric cancer cell lines to identify multiple opportunities for drug repurposing: Primary screen for Rh18 cells (AID 1347102). Further: nearly all actives have a fitted effect of over 65% in size. The method in brief: as §2
A short description of assay [6]: qHTS of pediatric cancer cell lines to identify multiple opportunities for drug repurposing: Primary screen for RD cells (AID 1347104). Further: nearly all actives have a fitted effect of over 55% in size. In a few lines: as §1
The nature of assay [7]: qHTS of pediatric cancer cell lines to identify multiple opportunities for drug repurposing: Primary screen for MG 63 (6-TG R) cells (AID 1347105). Further: nearly all actives have a fitted effect of over 50% in size. In a few lines:
as §1

A short description of assay [8]: qHTS of pediatric cancer cell lines to identify multiple opportunities for drug repurposing: Primary screen for control Hh wild type fibroblast cells (AID 1347106). Further: nearly all actives have a fitted effect of over 55% in size. The method in brief: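 Viability after 48 h compound treatment at 37C, 500-1,000 cells/well, read as ATP luminescence with CellTiter-Glo. Primary screens used 11-point (MIPE, 0.78 nM-46 µM) or 8-point (NPC, 0.59 nM-46 µM) final concentrations; follow-up screens used 11-point dilutions.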

Assay [9] can be described thus: qHTS of pediatric cancer cell lines to identify multiple opportunities for drug repurposing: Primary screen for Rh41 cells (AID 1347108). Further: nearly all actives have a fitted effect of over 70% in size. The method in brief: as §1
Assay [10] in a line: qHTS of pediatric cancer cell lines to identify multiple opportunities for drug repurposing: Primary screen for LAN-5 cells (AID 1347100). In a few lines:
as §2

Assay [11] in a line: qHTS of pediatric cancer cell lines to identify multiple opportunities for drug repurposing: Primary screen for OHS-50 cells (AID 1347103). Further: nearly all actives have a fitted effect of over 40% in size. In a few lines: as §2
Assay [12] in a line: qHTS of pediatric cancer cell lines to identify multiple opportunities for drug repurposing: Primary screen for Rh30 cells (AID 1347107). Further: nearly all actives have a fitted effect of over 75% in size. In a few lines: as §2
The nature of assay [13]: qHTS of pediatric cancer cell lines to identify multiple opportunities for drug repurposing: Confirmatory screen for SK-N-MC cells (AID 1347111).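 Further: cells exposed to compound for 48 h before the readout; nearly all actives have a fitted effect of over 70% in size.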 The method in brief: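 Seed 500-1,000 cells/well; rest 5 h at 37 degrees C. Pin-transfer compounds, 11-point titration. Incubate 48 h. Add CellTiter-Glo, 15 min RT, read luminescence.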
Assay [14] can be described thus: qHTS of pediatric cancer cell lines to identify multiple opportunities for drug repurposing: Confirmatory screen for BT-12 cells (AID 1347112). Further: nearly all actives have a fitted effect of over 55% in size. In a few lines: as §2
Assay [15] is described as follows: qHTS of pediatric cancer cell lines to identify multiple opportunities for drug repurposing: Confirmatory screen for DAOY cells (AID 1347114). Further: nearly all actives have a fitted effect of over 65% in size. In a few lines:
(§3)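 Viability measured as metabolically active cells via CellTiter-Glo luminescence following 48 hours of compound exposure, 11-point dilutions in confirmatory testing. 500-1,000 cells/well plated 5 hours before dosing; controls were DMSO and 2.3 µM bortezomib.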

Assay [16] in a line: qHTS of pediatric cancer cell lines to identify multiple opportunities for drug repurposing: Confirmatory screen for SJ-GBM2 cells (AID 1347116). Further: nearly all actives have a fitted effect of over 60% in size. The method in brief: as §3
Assay [17] can be described thus: qHTS of pediatric cancer cell lines to identify multiple opportunities for drug repurposing: Confirmatory screen for NB1643 cells (AID 1347109). Further: nearly all actives have a fitted effect of over 45% in size. In a few lines: as §2
Assay [18] can be described thus: qHTS of pediatric cancer cell lines to identify multiple opportunities for drug repurposing: Confirmatory screen for LAN-5 cells (AID 1347113). Further: nearly all actives have a fitted effect of over 65% in size. In a few lines:
as §2

A short description of assay [19]: qHTS of pediatric cancer cell lines to identify multiple opportunities for drug repurposing: Confirmatory screen for NB-EBc1 cells (AID 1347115).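 Further: cells exposed to compound for 48 h before the viability read; nearly all actives have a fitted effect of over 45% in size.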 The method in brief:
as §2

The nature of assay [20]: qHTS of pediatric cancer cell lines to identify multiple opportunities for drug repurposing: Confirmatory screen for A673 cells (AID 1347110). In a few lines:
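A673 cells at 500-1,000 cells/well were dosed 5 h after plating, in dilution series up to 46 uM final; primary runs used 8 or 11 points and confirmatory runs used 11 points. Viability was read by CellTiter-Glo luminescence after 48 h, against DMSO and 2.3 uM bortezomib controls.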

The structures appear in SMILES notation. Records with an inconclusive call do not appear. Active and inactive are the calls of the source. The call rests on the fitted dose curve; in most records, active means well fitted curve in the direction sought with a large enough effect; inconclusive means small, poorly fitted or top-dose-only effect, or another doubt; inactive means no such curve, though single readings can be large; an effect the other way counts as inactive or inconclusive.
Potency means the concentration at half of the fitted maximal effect.

In the case of `CS(=O)(=O)c1ccc(-c2cnc(N)c(C(=O)Nc3ccccc3)n2)cc1`, the Potency result in assay [1], in assay [2], in assay [3], in assay [4], in assay [5] and in [6] was “inactive” in each case. For the same molecule, the Potency result in assay [7], in [8] and in assay [9] was “inactive” throughout.
Turning to `COc1cc2c(Oc3ccc4[nH]c(C)cc4c3F)ncnc2cc1OCCCN1CCCC1`, the Potency is 29600 nM (active) in assay [1]; 7640 nM (active) in assay [2]; 20900 nM (active) in assay [10]; 24300 nM (active) in assay [4]; 18700 nM (active) in [5]; 30600 nM (active) in [11]. In addition, the Potency is 26400 nM (active) in [6]; 23500 nM (active) in [7]; 26400 nM (active) in assay [8]; 23500 nM (active) in assay [12]; 18700 nM (active) in [9].
For the molecule `O=C(NC1CCNCC1)c1[nH]ncc1NC(=O)c1c(Cl)cccc1Cl`, the Potency in [1] is 1660 nM (active); in assay [2] it was 1710 nM (active); in assay [4], 1930 nM (active); in assay [11] it was 968 nM (active); in [6], 332 nM (active); in [7], 3720 nM (active). In addition, the Potency in [9] is 743 nM (active); in assay [13], 3020 nM (active); in [14], 3020 nM (active); in assay [15], 1170 nM (active); in assay [16], 1310 nM (active).
Turning to `C1Cc2[nH]nc(-c3nn[nH]n3)c2C1`, the Potency entry in assay [1], in [2], in [10], in [4], in assay [5] and in [6] was “inactive” each time. The Potency entry in assay [7], in assay [8], in assay [12] and in [9] was “inactive” in each case.
As to `Cc1cc(Nc2cc(CN3CCOCC3)c3nc(C)c(Cc4ccc(Cl)cc4F)n3n2)n[nH]1`, the Potency in assay [1] is 5900 nM (active); in assay [2], 6810 nM (active); in assay [10] it was 469 nM (active); in assay [5] it was 13200 nM (active); in [6], 20900 nM (active); in assay [7], 14800 nM (active). Moreover, the Potency in [12] and in assay [9] was 14800 nM (active) in each case.
For `COc1cc(-c2nn(C3CCC(N4CCN(C(C)=O)CC4)CC3)c3ncnc(N)c23)ccc1NC(=O)c1cc2ccccc2n1C` (configuration not stated), the Potency is 526 nM (active) in assay [1]; 3410 nM (active) in assay [2]; 332 nM (active) in assay [10]; 2170 nM (active) in [11]; 662 nM (active) in assay [6].
Turning to `O=C(O)CCCc1c[nH]c2ccccc12`, the Potency result in assay [1], in assay [2], in [5], in assay [11], in assay [6] and in assay [7] was “inactive” in each case. Moreover, the Potency result in [8], in assay [12] and in assay [9] was “inactive” in each case.
`CNC(=O)c1cc(Oc2ccc(NC(=O)Nc3cc(C(C)(C)C)nn3-c3ccc4ncccc4c3)c(F)c2)ccn1`: the Potency was 16600 nM (active) in assay [1]; 19200 nM (active) in [2]; 4690 nM (active) in assay [3]; 24300 nM (active) in assay [4]; 20900 nM (active) in [5]; 27300 nM (active) in [11]. Moreover, the Potency in [6] was 10500 nM (active); in assay [9] it was 23500 nM (active).
Take `CCCCCN(CCC12CC3CC(CC(C3)C1)C2)C(=O)NCCCc1ccncc1`: the Potency was 18700 nM (active) in assay [1], 16600 nM (active) in [10] and 19300 nM (active) in assay [11]. Besides, the Potency entry in assay [2], in assay [8] and in assay [12] was “inactive” throughout.
For `CCN1CCN(Cc2ccc(-c3cc4c(N[C@H](C)c5ccccc5)ncnc4[nH]3)cc2)CC1`, the Potency was 209 nM (active) in assay [1]; 21500 nM (active) in [2]; 14.8 nM (active) in assay [10]; 769 nM (active) in assay [4]; 5900 nM (active) in assay [5]; 153 nM (active) in assay [11]. For the same molecule, the Potency was 7.4 nM (active) in assay [6]; 13500 nM (active) in [17]; 851 nM (active) in [13]; 26900 nM (active) in [14]; 9550 nM (active) in assay [18]; 8510 nM (active) in [15]. Besides, the Potency in assay [19] is 38000 nM (active); in assay [16], 30200 nM (active). Also, in assay [8], the Potency result is “inactive”.
On to `CCN1CCN(CC(=O)Nc2ccc(-c3cccc4c(=O)cc(N5CCOCC5)oc34)c3sc4ccccc4c23)CC1`, for which the Potency in [1] was 2960 nM (active); in assay [2], 6070 nM (active); in assay [10], 833 nM (active); in assay [5], 1180 nM (active); in assay [6] it was 743 nM (active); in assay [12], 10500 nM (active). Further, the Potency in assay [9] is 1660 nM (active). Also, the Potency entry in assay [8] was “inactive”.
As for `Cc1c(CN2CCN(S(C)(=O)=O)CC2)sc2c(N3CCOCC3)nc(-c3cnc(N)nc3)nc12`, the Potency is 332 nM (active) in [1]; 1920 nM (active) in assay [2]; 26.4 nM (active) in [10]; 105 nM (active) in assay [5]; 9.7 nM (active) in [11]; 132 nM (active) in [6]. Further, the Potency in assay [7] is 37.2 nM (active); in [8], 209 nM (active); in assay [9] it was 148 nM (active); in assay [17], 1310 nM (active); in assay [20], 1850 nM (active); in assay [13], 827 nM (active). In addition, the Potency in assay [18] is 1310 nM (active).
Regarding `COc1ccc(CC2SC(=O)NC2=O)cc1C(=O)NCc1ccc(C(F)(F)F)cc1` (configuration not stated), the Potency entry in [1], in assay [2], in assay [10], in [5], in assay [11] and in [6] was “inactive” each time. Also, the Potency result in assay [7], in assay [8], in [12] and in assay [9] was “inactive” each time.
For the molecule `CC(C)(C)c1cnc(CSc2cnc(NC(=O)C3CCNCC3)s2)o1`, the Potency is 743 nM (active) in assay [1]; 1520 nM (active) in assay [2]; 432 nM (active) in [4]; 273 nM (active) in assay [11]; 264 nM (active) in assay [6]; 590 nM (active) in [9]. Also, the Potency is 165 nM (active) in assay [17]; 414 nM (active) in [20]; 329 nM (active) in assay [13]; 369 nM (active) in assay [14]; 261 nM (active) in [18]; 1170 nM (active) in [15]. The Potency in assay [16] was 414 nM (active). Further, the Potency entry in [12] was “inactive”.
Consider `CCCNC(=O)Nc1ccc(Oc2ncnc3cc(OC)c(OC)cc23)cc1Cl`, for which the Potency result in assay [1], in assay [2], in assay [3], in assay [4], in assay [5] and in assay [11] was “inactive” in each case. Moreover, the Potency result in [6], in [8], in [12] and in assay [9] was “inactive” in each case.
